Experimental data: PubChem BioAssay AID2685 (National Center for Advancing Translational Sciences (NCATS), 2010)
Among all 320,000 compounds or so, about 2,100 (0.66%) were called active. Another 53% or so got no clear call; they are omitted. The sample holds actives, similar compounds and a random draw of the others, so the mix is not that of the screen. Calls come from the whole dose curve; as a rule, active = well fitted inhibition curve with a large enough effect in the signal ratio, with a control signal flat (not every such curve was filed as active); inconclusive = small, poorly fitted or top-dose-only effect, or effect the other way, or a change in a side signal; inactive = flat fitted curve, though single readings scatter; the % refers to the signal ratio.

assay: qHTS Assay for Lipid Storage Modulators in Drosophila S3 Cells; details: BODIPY lipid droplet fluorescence, 18-24 h, cells fed with added oleic acid; cell number change: measured here: cell count max response; series mostly up to 46.1 µM; lipid storage change, negative = inhibition: at the top concentration;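 for cell number change: cells counted by Cell Tracker Red CMTPX staining in the red channel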; for lipid storage change, negative = inhibition: % is set by controls: 0 for no effect and ±100 for the full control effect
In short: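 Laser-scanning cytometry quantifies lipid droplet accumulation (500–530 nm total intensity; droplet/cell object ratio) in oleic acid-fed (400 uM added) Drosophila S3 cells treated with a concentration series. 20 uM Triacsin C defined 100% inhibition.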
Potency is the fitted concentration of half-maximal effect.

Structure (SMILES)	lipid storage change, negative = inhibition	cell number change	Potency	outcome
CCCNC(=O)CC(NS(=O)(=O)c1ccc(Cl)cc1)c1ccco1 (centres undefined)	19.4% (inactive)	17.5%	–	–
Cc1ccc2[nH]c(=O)c(CN(C)C(=O)c3cccs3)cc2c1	-3.04% (inactive)	-11.8%	–	–
Cc1ccsc1C(=O)OCC(=O)NC1CCS(=O)(=O)C1 (centres undefined)	-5.35% (inactive)	0.0545%	–	–
CCN(C(=O)CN1CCCCC1)c1c(N)n(Cc2ccccc2)c(=O)[nH]c1=O	-1.92% (inactive)	1.16%	–	–
COc1ccccc1NC(=O)C1CCCN(c2ncnc3c2nc2n3CCCCC2)C1 (centres undefined)	–	-12.6%	–	inactive
COC(=O)CC(NC(=O)C1CC1)c1ccc2c(c1)OCO2 (centres undefined)	–	–	–	inactive
COc1ccc(OC(=O)/C=C/c2ccc([N+](=O)[O-])cc2)cc1	-3.13% (inactive)	3.89%	–	–
CNNC(=O)C(C)NC(=O)c1ccc(Br)cc1 (centres undefined)	11.6% (inactive)	10.8%	–	–
Cc1nn(CC(=O)NC(C)C)c(C)c1[N+](=O)[O-]	24.3% (inactive)	17.1%	–	–
CCn1nc(C)cc1C(=O)N1CCc2c([nH]c3ccccc23)C1c1cc(F)ccc1F (centres undefined)	-9.5% (inactive)	8.47%	–	–
O=C(OCCc1cc2ccccc2c(=O)o1)c1cccc(Br)c1	–	-23.3%	0.13 µM (active)	–
CC(=O)Nc1cccc(/C(C)=N/NC(=O)c2ccc(NS(=O)(=O)c3cccs3)cc2)c1	-1.63% (inactive)	10.3%	–	–
Cc1ccccc1-c1nc(CSc2nc3c(c(=O)[nH]2)CCC3)c(C)o1	29% (inactive)	-21.7%	–	–
CCN(CC(=O)NCc1ccc(F)cc1)C(=O)c1ccc(COc2ccccc2)cc1	7.05% (inactive)	2.25%	–	–
Cc1cccc2cc3c(N)c(C(=O)Nc4ccc(N5CCOCC5)cc4)sc3nc12	5.73% (inactive)	-1.66%	–	–
Cc1c(C(=O)NCC2CCCO2)oc2ccc(S(=O)(=O)N3CC(C)CC(C)C3)cc12 (centres undefined)	16.1% [at 9.22 µM] (inactive)	–	–	–
Cc1nc(SCC(=O)NC(=O)NC2CCCCC2)nc(C)c1C	-12.8% (inactive)	-13.4%	–	–
CCOC(=O)c1c(C)[nH]c(C=C2C(=O)CCCC2=O)c1O	-2.52% (inactive)	-4.56%	–	–
C=CCNc1nc2c(c(=O)[nH]c(=O)n2C)n1CC(O)COc1ccc2ccccc2c1 (centres undefined)	9.91% (inactive)	-2.59%	–	–
COc1ccccc1NS(=O)(=O)c1ccc(C(=O)NCC(c2ccco2)N(C)C)cc1 (centres undefined)	12.6% (inactive)	-9.2%	–	–
CCOC(=O)C(NC(=O)c1ccc(F)cc1)(Nc1nnc(C)s1)C(F)(F)F (centres undefined)	-21.6% (inactive)	2.37%	–	–
CC(C)Oc1cccc(C(=O)C2CCCN(C(=O)c3csnn3)C2)c1 (centres undefined)	-2.76% (inactive)	3.1%	–	–

Structure (SMILES)	lipid storage change, negative = inhibition	cell number change	Potency	outcome
CCOC(=O)c1c(NC(=O)COC(=O)c2cc(OC)c(OC)cc2[N+](=O)[O-])sc(C)c1CC	7.82% (inactive)	-0.918%	–	–
O=C(CNC(=O)COc1ccccc1)NCc1ccccc1F	-0.841% (inactive)	0.16%	–	–
Cn1c(SCC(=O)NCc2ccco2)nnc1-c1ccccc1	–	-3.55%	–	inactive
CSc1ncccc1C(=O)Nc1cccc(S(=O)(=O)N2CCCCC2)c1	–	0.775%	16.4 µM (active)	–
COC(=O)c1ccc(NC(=S)NCc2ccco2)cc1	-4.68% [at 9.22 µM] (inactive)	-29.4%	–	–
CC(C)c1ccc(/C=N/NC(=O)C2CCCC2)cc1	–	-28.7%	3.26 µM (active)	–
O=C(Nc1ccc(C(=O)Oc2ccccc2)c(O)c1)c1ccccc1	–	-6.44%	–	inactive
CCC(CC)C(=O)N(c1ccc(F)cc1)C1C=CS(=O)(=O)C1 (centres undefined)	–	-1.72%	–	inactive
CCCc1cc(=O)c2c(O)cccc2o1	0.102% (inactive)	-3.96%	–	–
CC(=O)N(Cc1ccco1)C1(C(=O)NC2CCCC2)CCCCC1	–	3.24%	14.6 µM (active)	–
CC(C)c1ccc2c(c1)C1Cc3ccccc3C1N2 (centres undefined)	–	–	9.2 µM (active)	–
Cc1cccc(NC(=O)C2CCCN2C(=O)NC2CCCCC2)c1 (centres undefined)	9.23% [at 9.22 µM] (inactive)	-1.91%	–	–
Cc1cccc(C(=O)Nc2ccc(C)c(OC(=O)c3cccc(C)c3)c2)c1	0.347% (inactive)	-20.4%	–	–
CCS(=O)(=O)Nc1cccc(-c2ccc3nnc(C)n3n2)c1	0.724% (inactive)	-5.54%	–	–
COc1ccc(/C=N/NC(=O)c2ccncc2)cc1CSc1nc2ccccc2s1	17.8% (inactive)	1.7%	–	–
COc1ccc(C2CC(=O)N(CC(=O)NCC3CCCO3)c3ccccc3S2)cc1 (centres undefined)	5.52% (inactive)	0.213%	–	–
O=C(NCN1CCc2ccccc2C1)c1ccccc1	3.53% (inactive)	0.788%	–	–
CC1Cc2ccccc2N1C(=O)CSc1ccccc1 (centres undefined)	–	-23.8%	–	inactive
Cn1c(=O)c2sccc2n2c(CCCC(=O)Nc3ccc(F)cc3F)nnc12	–	-23.8%	9.2 µM (active)	–
Cc1cc(NC(=O)c2ccc(S(=O)(=O)N3CCOCC3)cc2)nc2c1c(=O)oc1ccccc12	-20.6% (inactive)	-0.276%	–	–
CCOC(=O)/C(=N\Nc1cccc(Cl)c1)Sc1nnc(-c2ccc(OC)cc2)n1C	13.8% (inactive)	1.18%	–	–
NC(=NCCc1ccccc1)NS(=O)(=O)c1cccs1	–	-0.301%	–	inactive

Structure (SMILES)	lipid storage change, negative = inhibition	cell number change	Potency	outcome
CC(=O)Nc1ccc(NC(=O)Cn2c(=O)n(-c3ccc(C)cc3)c(=O)c3oc4ccccc4c32)cc1	-4.89% (inactive)	-4.98%	–	–
N=c1c(C(=O)NCCc2ccccc2)cc2c(=O)n3ccccc3nc2n1Cc1ccco1	–	-1.35%	0.82 µM (active)	–
Cc1ccc(CN2CCN(C(=O)c3ccco3)CC2)cc1	–	11.8%	–	inactive
CN1CCS/C1=C\C=C1/SC(=S)N(CC(=O)O)C1=O	21.7% (inactive)	6.49%	–	–
O=C(CN1CCN(CC(=O)Nc2ccccc2C(F)(F)F)CC1)Nc1ccccc1F	0.494% (inactive)	–	–	–
CC1CCCN(CCC(=O)c2ccc(Br)cc2)C1 (centres undefined)	4.51% (inactive)	-9.39%	–	–
O=C(CSc1nc2ccccc2s1)N1c2ccccc2Sc2ccccc21	-19.3% (inactive)	-7.47%	–	–
CCOC(=O)N1CCC(NC(=O)c2oc3c(F)cccc3c2C)CC1	–	-4.45%	–	inactive
COC(=O)c1[nH]c(C)c(/C(O)=C2\C(=O)C(=O)N(CCN(C)C)C2c2cccc(OC)c2OC)c1C (centres undefined)	5.22% (inactive)	-3.7%	–	–
CC(C)(C)C1C/C(=C/c2ccco2)C(=O)/C(=C/c2ccco2)C1 (centres undefined)	–	-6.47%	10.3 µM (active)	–
C/C(=N\NC(=O)c1ccc(-c2ccccc2)cc1)C1C(=O)c2ccccc2C1=O	-10.9% (inactive)	2.31%	–	–
COc1ccc(S(=O)(=O)c2c(O)c3ccc(C(=O)Nc4ccccc4)cc3[nH]c2=O)cc1	26.4% (inactive)	23%	–	–
CCCc1ccc2oc(C(=O)N3CCN(c4cnccn4)CC3)c(C)c2c1	0.562% (inactive)	-14.5%	–	–
O=C(Cc1cccs1)NCCn1ccc2ccccc21	–	–	–	inactive
COc1ccc2c(c1)c(CC(=O)OC(C)C(=O)N(C)C)c(C)n2C(=O)c1ccc(Cl)cc1 (centres undefined)	–	-15.8%	1.46 µM (active)	–
CCC(Sc1nc2ccccc2c(=O)[nH]1)C(=O)O (centres undefined)	–	-2.97%	–	inactive
CC(C)Oc1cccc(C(=O)C2CCCN(C(=O)c3ccc4c(c3)OCO4)C2)c1 (centres undefined)	-19.1% (inactive)	-14.4%	–	–
Cc1ccccc1NC(=O)NC1(C(=O)NCCCN2CCOCC2)CCCCC1	-7.96% (inactive)	-17.7%	–	–
O=C(COC(=O)Cc1ccccc1F)Nc1cc(S(=O)(=O)N2CCOCC2)ccc1N1CCCC1	0.102% (inactive)	0.15%	–	–
COc1cccc(N2CCN(CC(=O)Nc3ccnn3C3CCCC3)CC2)c1	–	-10.7%	10.3 µM (active)	–
NC(=O)C1CCN(C(=O)CSc2nc3ccccc3s2)CC1	–	5.89%	16.4 µM (active)	–
Cc1ccc(C(=O)Nc2ccc(C(=O)OCc3cc(=O)n4ccsc4n3)cc2)cc1	6.49% (inactive)	10.6%	–	–

Structure (SMILES)	lipid storage change, negative = inhibition	cell number change	Potency	outcome
O=C(Nc1ccccc1)Nc1n[nH]c2nnc(-c3ccccc3)c(-c3ccccc3)c12	–	9.52%	–	inactive
O=C1NC(=O)N(Cc2ccccc2F)C1=O	2.47% (inactive)	21.6%	–	–
O=S(=O)(/N=C(/c1ccc(F)cc1)N1CCCCC1)c1ccc(Cl)cc1	1.25% (inactive)	-6.48%	–	–
NC(=O)c1nsc(C(=O)N(CC(=O)NC2CCCCC2)c2ccc(Cl)cc2)c1N	–	-2.56%	14.6 µM (active)	–
Cc1ccccc1NC(=O)CSc1ccc(-c2ccco2)nn1	6.34% (inactive)	-9.57%	–	–
COc1cc(/C=C2\SC(=S)N(CCC(=O)Nc3cccc(O)c3)C2=O)cc(OC)c1OC	–	10.2%	3.66 µM (active)	–
CC(=O)c1cccc(NC(=O)c2ccc(C(=O)Nc3cccc(C(C)=O)c3)nc2)c1	-11.2% (inactive)	0.877%	–	–
CCN(CC)CCn1c2ccccc2c2nc3ccc([N+](=O)[O-])cc3cc21	14.4% (inactive)	8.11%	–	–
COc1ccccc1CN1CC(C(=O)NCc2cc(C(C)C)no2)CCC1=O (centres undefined)	-15.9% (inactive)	1.05%	–	–
COc1ccc(OC)c(NC(=O)CN(Cc2ccc(F)cc2)C2CCCCC2)c1	–	6.76%	0.291 µM (active)	–
O=C(NN1C(=O)C2C3C=CC(C4CC34)C2C1=O)c1ccc(Cl)c(Cl)c1 (centres undefined)	-0.569% (inactive)	1.92%	–	–
COc1cccc2cc(C(=O)N3CCN(c4ccc(C)cc4C)CC3)c(=O)oc12	–	12.9%	–	inactive
CCCc1cc(=O)n2[nH]c(C)c(-c3ccc(OC)cc3)c2n1	–	16.5%	18.4 µM (active)	–
COc1ccc(Cl)cc1NC(=O)COC(=O)CCNC(C)=O	11.9% (inactive)	0.288%	–	–
CCOC(=O)c1cc(NC(=O)Cc2ccc(S(=O)(=O)N3CCOCC3)s2)cc(C(=O)OCC)c1	–	-15.4%	1.16 µM (active)	–
C=CCOC(=O)C1=C(C)NC(=O)NC1c1cc2c(cc1Br)OCO2 (centres undefined)	-3.77% (inactive)	-17.1%	–	–
COc1ccc(/C=N/NC(=O)Cn2nc([N+](=O)[O-])cc2C)c(OC)c1OC	-1.52% (inactive)	15.6%	–	–
Cc1ccc(S(=O)(=O)N2CCN(C(=O)CN3CCCSc4ccccc43)CC2)cc1	–	6.28%	–	inactive
COc1cccc(C2=NOC(C(=O)Nc3cccnc3Cl)C2)c1 (centres undefined)	5.17% (inactive)	3.11%	–	–
COc1cc(/C=C/C(=O)N2CCN(c3ccccn3)CC2)cc(OC)c1OC	–	-26.3%	16.4 µM (active)	–
CC(=O)N1CCCc2cc(S(=O)(=O)Nc3ccc(C)cc3C)ccc21	-5.87% (inactive)	19.8%	–	–
